# PubChem BioAssay AID743088 (The Scripps Research Institute Molecular Screening Center, 2013)
# Active and inactive are the calls of the source.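 The calls were made as follows: active = binding inhibited by at least 50%, or stimulated by at least 50%, shown as inhibition of -50% or lower; inactive = the rest.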
# System: Phorbol Ester
# Test: off-target binding across receptor panel, profiling panel, selectivity assay for AVPR1a antagonist project, biochemical, Panlabs HitProfilingScreen (AID 743088)
# Conditions: Panlabs radioligand binding panel, 30 targets, at 10 µM, stronger effect = higher value
structure (smiles),measurement,value
O=C(C1CCN(c2ccc(Cl)cn2)CC1)N(CC1CC1)c1ccc(Cl)cc1,inhibition of binding,-13% (inactive)
